According to PubChem BioAssay AID2419 (Southern Research Specialized Biocontainment Screening …, 2010):
Results with a measured potency or affinity are listed apart.

Experiment: antiviral activity against WNV, CPE read-out – cell-based (AID 2419)
Conditions: West Nile virus-infected cells, stronger effect = higher value; at 200 µM unless noted; call rule not given here

Max CPE inhibition, inactive:
OC1c2c(F)cccc2N=C2CCCN21 (stereo not given) 0.91% [at 0.39 µM]
Cc1ccc2nc(SCC(=O)Nc3ccc4c(c3)CCC4)n(-c3ccccc3)c(=O)c2c1 6.42% [at 25 µM]
COc1cccc2c(=O)n(-c3ccccc3)c(SCC(=O)Nc3ccc4c(c3)CCC4)nc12 2.38% [at 12.5 µM]
C=CCN(C(=O)c1ccccc1Cl)c1nc(-c2ccc(OC)cc2)cs1 1.14%
COc1ccc(Cn2nc(C)cc2OC(=O)c2c(F)cccc2F)cc1 1.63%
Cc1cccc2c(=O)n(-c3ccccc3)c(SCC(=O)Nc3ccc4c(c3)CCC4)nc12 2.82% [at 25 µM]
OC1c2c(F)cccc2N=C2CCCCCN21 (stereo not given) 1.99% [at 0.39 µM]
O=C(CSc1nc2ccc(F)cc2c(=O)n1-c1ccccc1)Nc1ccc2c(c1)CCC2 3.95%
Cc1cc(OC(=O)c2c(F)cccc2F)n(Cc2ccccc2)n1 1.92%
O=C(CSc1nc2ccccc2c(=O)n1-c1ccc(F)cc1F)Nc1ccc(N2CCOCC2)cc1 1.05% [at 0.39 µM]
OC1c2cc(Br)ccc2N=C2CCCCN21 (stereo not given) 0.62% [at 3.13 µM]
OC1c2c(F)cccc2N=C2CCCCN21 (stereo not given) 0.91% [at 0.39 µM]
COc1ccc(Cn2nc(C)cc2OC(=O)c2ccccc2)cc1 1.5%
OC1c2cc(Br)ccc2N=C2CCCCCN21 (stereo not given) 6.41% [at 0.78 µM]
O=C(CSc1nc2cccc(F)c2c(=O)n1-c1ccccc1)Nc1ccc2c(c1)CCC2 2.29% [at 25 µM]
OC1c2cc(Cl)cc(Cl)c2N=C2CCCN21 (stereo not given) 1.94% [at 0.78 µM]
COc1ccc(Cn2nc(C)cc2OC(=O)c2c(F)ccc(C)c2F)cc1 14%
O=C(CSc1nc2cccc(I)c2c(=O)n1-c1ccccc1)Nc1ccc2c(c1)CCC2 3.08%
O=C(CSc1nc2ccccc2c(=O)n1-c1ccc(F)cc1)Nc1ccc2c(c1)CCC2 29.6% [at 100 µM]
OC1c2cc(I)ccc2N=C2CCCN21 (stereo not given) 0.77% [at 0.39 µM]
